Rows were chosen to be rich in hits. Some 4.1% of all compounds tested hit in one or more screens of this group.
hcDAF12 agonist = activates DAF-12 receptor from parasite H. contortus. HEK293 hcDAF-12 lit1-tk-luc reporter, luminescence; 0% DMSO, 100% Δ7-dafachronic acid. activation, % at 6.8 µM. actives 1.4% (n = 370,000). AID 652067;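 active means activation above the mean of all tested compounds plus 3 SD, cut at about 5.5% in these data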;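 further: 100% = response to 3 µM Δ7-dafachronic acid high control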
DAX1 inh-1 = DAX1 (NR0B1) inhibition, primary screen. actives 1.1% (n = 370,000). inhibition, % at 6.8 µM. HEK293T StAR-luciferase reporter, SF-1/DAX-1 repression relief;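 active means inhibition above the mean over all tested compounds plus 3 SD, cut at about 3.6% in these data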;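 further: 0% = DAX-1 cells with DMSO and 100% = cells lacking DAX-1 with DMSO; higher inhibition means more luminescence from relief of DAX-1 repression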
ssDAF12 agonist = S. stercoralis DAF-12 activation, primary screen. activation, % at 6.8 µM. actives 1% (n = 370,000). HEK293 ssDAF-12/GRIP1 lit1-tk-luc reporter, luminescence; % of 3 µM dafachronic acid response;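 active means activation above the mean over all tested compounds plus 3 SD, cut at about 0.9% in these data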;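 further: 0% = DMSO-only wells and 100% = 3 µM delta7-dafachronic acid wells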
DAX1 inh-2 = NR0B1 (DAX1) inhibition; inhibition, % at 6.75 µM; HEK293 Gal4-DAX1 luciferase reporter, luminescence; AID 504766; actives 0.99% (n = 340,000);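 active means inhibition above the mean over all tested compounds plus 3 SD, cut at about 4.2% in these data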;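 further: 0% = DAX1-transfected cells with DMSO and 100% = empty-vector control cells with DMSO; inhibition shows as a rise in luminescence from relieved DAX1 repression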
Target sequence (P51843 207-470 limits assumed): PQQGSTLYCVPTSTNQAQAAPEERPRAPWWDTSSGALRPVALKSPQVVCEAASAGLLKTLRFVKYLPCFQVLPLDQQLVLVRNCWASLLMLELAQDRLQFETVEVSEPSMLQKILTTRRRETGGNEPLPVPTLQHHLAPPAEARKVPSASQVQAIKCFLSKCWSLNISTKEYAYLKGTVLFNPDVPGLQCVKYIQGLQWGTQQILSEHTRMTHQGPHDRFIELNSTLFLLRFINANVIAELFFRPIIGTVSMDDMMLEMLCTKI
hgDAF-12 ag = activates the H. glycines DAF-12 receptor ligand-binding domain | AID 687014 | actives 1.8% (n = 370,000) | activation, % at 6.8 µM | HEK293 GAL4-hgDAF12 UAS-luciferase reporter, agonist luminescence; normalized to butyrate control;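 active means activation above a cutoff set at the mean of all screened compounds plus 3 SD, cut at about 10% in these data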;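 further: 0% = DMSO wells and 100% = sodium butyrate wells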
LXRb hcDAF ctr = activates human LXR-beta, counter-screen for hcDAF-12 agonists | shares compounds with hcDAF12 agonist | HEK293 Gal4-LXR tk-luc reporter, luminescence, 24 h; normalized: DMSO 0%, positive control 100% | activation, % at 6.8 µM | 3,400 tested, under 10 active;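 active means mean percent activation of the reporter above a cutoff set as the average over tested compounds plus their standard deviation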
Target sequence (P55055 whole entry, looked up, the tested form may be a part): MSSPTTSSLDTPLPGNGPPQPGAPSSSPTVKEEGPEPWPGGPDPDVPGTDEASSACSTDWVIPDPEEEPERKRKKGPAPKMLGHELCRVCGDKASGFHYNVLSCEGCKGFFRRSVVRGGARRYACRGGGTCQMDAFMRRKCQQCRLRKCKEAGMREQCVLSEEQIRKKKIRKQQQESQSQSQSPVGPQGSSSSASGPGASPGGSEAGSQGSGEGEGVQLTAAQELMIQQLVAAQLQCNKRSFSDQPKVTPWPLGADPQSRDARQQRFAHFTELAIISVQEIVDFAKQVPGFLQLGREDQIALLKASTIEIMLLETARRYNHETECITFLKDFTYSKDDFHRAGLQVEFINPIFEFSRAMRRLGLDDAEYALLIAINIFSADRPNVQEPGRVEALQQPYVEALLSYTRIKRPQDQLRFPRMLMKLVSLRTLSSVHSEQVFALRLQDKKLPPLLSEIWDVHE
hcDAF12 ag = confirmation of H. contortus DAF-12 agonists; shares compounds with hcDAF12 agonist; actives 61% (n = 3,400); activation, % at 6.8 µM; AID 743032; HEK293 hcDAF-12 lit1-tk-luc reporter, luminescence; % of Δ7-dafachronic acid response;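 active means mean activation across triplicate tests above the threshold derived from the earlier primary screen, cut at about 5.5% in these data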;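 further: 0% = DMSO only wells and 100% = 3 µM Δ7-dafachronic acid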
An asterisk follows results filed as active.

`Cc1cc(NC(=O)C2Oc3ccccc3OC2C)no1` (stereo not given) gave hcDAF12 agonist 7.0*, DAX1 inh-1 0.5, ssDAF12 agonist 0.1, DAX1 inh-2 -0.7, hgDAF-12 ag 2.3, LXRb hcDAF ctr -0.1 and hcDAF12 ag 2.0.
Screening COc1ccccc1-n1cc2ccc([N+](=O)[O-])cc2n1 returned hcDAF12 agonist 8.6*, DAX1 inh-1 0.2, ssDAF12 agonist 0.1, DAX1 inh-2 1.3, hgDAF-12 ag 10.0, LXRb hcDAF ctr 0.5 and hcDAF12 ag 6.6*.
Cc1cccc(SCC(=O)Nc2ccc3c(c2)OCCO3)c1 was read as hcDAF12 agonist 7.1*, DAX1 inh-1 0.6, ssDAF12 agonist 0.1, DAX1 inh-2 0.5, hgDAF-12 ag 4.8, LXRb hcDAF ctr 0.6 and hcDAF12 ag 5.8*.
For Cc1ccccc1N1CCN(Cc2c[nH]c3ccccc23)CC1 the results were hcDAF12 agonist 6.6*, DAX1 inh-1 -0.5, ssDAF12 agonist 0.5, DAX1 inh-2 0.1, hgDAF-12 ag 1.2, LXRb hcDAF ctr -0.3 and hcDAF12 ag 4.4.
`Cc1c(N2C(=O)c3ccc4c5c(ccc(c35)C2=O)CC4)c(=O)n(-c2ccccc2)n1C` gave DAX1 inh-2 0.3.
Screening COc1ccc(N=Nc2ccc3ccccc3c2)c(O)c1 returned hcDAF12 agonist 8.1*, DAX1 inh-1 1.2, ssDAF12 agonist 0.4, DAX1 inh-2 3.8, hgDAF-12 ag 4.6, LXRb hcDAF ctr 1.9 and hcDAF12 ag 12.4*.
COc1cccc(C(=O)/C=C/Nc2ccc(S(=O)(=O)Nc3onc(C)c3C)cc2)c1 was read as hcDAF12 agonist 13.2*, DAX1 inh-1 3.2, ssDAF12 agonist -0.5, DAX1 inh-2 0.5, hgDAF-12 ag 9.5, LXRb hcDAF ctr 0.0 and hcDAF12 ag 1.9.
For C#CCn1c2ccccc2c2nc3ccccc3nc21 the results were hcDAF12 agonist 7.1*, DAX1 inh-1 1.7, ssDAF12 agonist 0.7, DAX1 inh-2 2.1, hgDAF-12 ag 9.4, LXRb hcDAF ctr 0.8 and hcDAF12 ag 4.7.
CCCC1CCC2(CCCN2CCOC(=O)Nc2ccccc2C)CC1 (stereo not given) was read as hcDAF12 agonist -0.9, ssDAF12 agonist -0.6 and hgDAF-12 ag 0.7.
`Cc1cccc(C(=O)N/N=C/c2coc3ccccc3c2=O)c1` gave hcDAF12 agonist 0.8, DAX1 inh-1 1.1, ssDAF12 agonist -0.3, DAX1 inh-2 -0.1 and hgDAF-12 ag 1.4.
Screening c1ccc(-c2nc3cc4ccccc4cc3[nH]2)nc1 returned hcDAF12 agonist 8.8*, DAX1 inh-1 1.7, ssDAF12 agonist 0.3, DAX1 inh-2 -3.3, hgDAF-12 ag 8.8, LXRb hcDAF ctr 1.6 and hcDAF12 ag 11.2*.
CCOC(=O)c1c(C)[nH]c(C(=O)CSc2nccc(C)n2)c1C was read as hcDAF12 agonist 1.2, DAX1 inh-1 0.9, ssDAF12 agonist -1.2, DAX1 inh-2 0.9 and hgDAF-12 ag 10.3.
CCCCCOc1ccc(NS(C)(=O)=O)cc1 was read as hcDAF12 agonist 8.0*, DAX1 inh-1 0.9, ssDAF12 agonist -0.1, DAX1 inh-2 1.5, hgDAF-12 ag 2.5, LXRb hcDAF ctr 0.2 and hcDAF12 ag 3.9.
Screening COC(=O)c1sc(NC(=O)COc2ccccc2OC)nc1C returned hcDAF12 agonist 0.4, DAX1 inh-1 0.2, ssDAF12 agonist -1.9, DAX1 inh-2 -0.2 and hgDAF-12 ag -0.2.
`CCN(CC)S(=O)(=O)c1ccc2c(c1)c(=O)c(C(=O)NCCCN(C)c1ccccc1)cn2C` gave hcDAF12 agonist -2.0, DAX1 inh-1 0.8, ssDAF12 agonist -1.9, DAX1 inh-2 0.8 and hgDAF-12 ag 1.0.
`COC(=O)C12C=C3CC(C)=C3C(=O)N1Cc1[nH]c3ccccc3c1C2` (stereo not given) gave hcDAF12 agonist 8.1*, DAX1 inh-1 -0.3, ssDAF12 agonist -0.1, hgDAF-12 ag 2.1, LXRb hcDAF ctr -0.3 and hcDAF12 ag 5.9*.
For COc1ccc(C(=O)O/N=C2\C(=O)N(C)c3ccccc32)cc1 the results were hcDAF12 agonist 1.1, DAX1 inh-1 0.5, ssDAF12 agonist -0.3, DAX1 inh-2 1.3 and hgDAF-12 ag 0.7.
Screening O=C(Nc1ccc2ccccc2c1)NC1CCCCN(Cc2ccc(Cl)cc2)C1=O (stereo not given) returned hcDAF12 agonist 9.2*, DAX1 inh-1 -1.0, ssDAF12 agonist 2.9*, hgDAF-12 ag 6.1, LXRb hcDAF ctr -0.2 and hcDAF12 ag 0.0.
Screening Cc1ccc(NC(=O)COC(=O)c2ccc3ncsc3c2)c(C)c1 returned hcDAF12 agonist -2.5, DAX1 inh-1 -1.3, ssDAF12 agonist -2.0, DAX1 inh-2 0.1 and hgDAF-12 ag -2.8.
O=S(=O)(c1ccccc1Br)N(Cc1cn(Cc2ccccc2)nn1)C1CC1 was read as hcDAF12 agonist -2.0, DAX1 inh-1 -0.3, ssDAF12 agonist -1.6 and hgDAF-12 ag -2.2.
Screening Cc1ccc(N/N=C2\CS(=O)(=O)N(C)c3ccsc32)cc1 returned hcDAF12 agonist 10.1*, DAX1 inh-1 0.9, ssDAF12 agonist 1.2*, DAX1 inh-2 10.7*, hgDAF-12 ag 8.1, LXRb hcDAF ctr 0.5 and hcDAF12 ag 8.7*.
`O=C(NCc1ccccc1)OCCCN1C(=O)CCC12CCCCC2` gave hcDAF12 agonist 1.4, DAX1 inh-1 0.3, ssDAF12 agonist -1.8 and hgDAF-12 ag -2.0.
Screening O=[N+]([O-])c1cccc(-c2ccc(C(=S)N3CCN(c4ccccc4)CC3)o2)c1 returned hcDAF12 agonist -0.8, DAX1 inh-1 -0.7, ssDAF12 agonist -1.0 and hgDAF-12 ag 0.8.
CC(=O)Nc1ccc(N/C=C(\C=O)c2nc3ccccc3o2)cc1 was read as hcDAF12 agonist 6.7*, DAX1 inh-1 -0.2, ssDAF12 agonist 1.0*, DAX1 inh-2 -0.3, hgDAF-12 ag 1.3, LXRb hcDAF ctr -0.1 and hcDAF12 ag 6.7*.
For C=CCN(CC#CC1=CCCCC1)Cc1ccc(OC)cc1OC the results were hcDAF12 agonist -1.7, DAX1 inh-1 -0.2, ssDAF12 agonist -1.6 and hgDAF-12 ag 2.1.
For N#Cc1c(NC(=O)c2ccc([N+](=O)[O-])o2)sc2c1CCC2 the results were hcDAF12 agonist 8.1*, DAX1 inh-1 -0.1, ssDAF12 agonist 1.0*, DAX1 inh-2 -1.7, hgDAF-12 ag 7.1, LXRb hcDAF ctr 0.7 and hcDAF12 ag 4.8.
